Bioassay records: PubChem, several laboratories
In the library only some 4.5% were active in any assay of this set; here they are far more common.
Jurkat NFkB inh: inhibitors of the PMA/ionomycin-induced NF-kB reporter in Jurkat cells; PMA/ionomycin-induced NF-kB luciferase reporter, luminescence; inhibition, % at 4 µM; AID 435003; 330,000 tested, 0.53% active; in the data active = inhibition above about 50%
CSC inhib: blocks cancer stem cells; inhibition, % at 7.5 µM; 300,000 tested, 1.1% active; cancer stem cell-like cells viability, luminescence; in the data active = inhibition above about 75%; tested in HMLE shEcad cells
Beta cell apopt: beta cell apoptosis inhibition; INS-1E cytokine-induced death, ATP luminescence, 48 h; percent of positive-control rescue, neutral wells zero; protection from apoptosis, % (concentration not given with the values); 300,000 tested, 0.8% active;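 active = Every replicate reaches about 75%, or at least half do and their mean reaches it too, limit read from the data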;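 note: 0% = cytokine-treated negative control wells and 100% = positive control rescue; higher means more ATP so stronger rescue from cytokine killing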
Mdm2 MdmX PPI: disrupts the human Mdm2-MdmX interaction | AID 485346 | SaOS-2 split-luciferase Mdm2/MdmX complementation, luminescence | inhibition, % at 8 µM | O15151+Q00987 | 330,000 tested, 3% active;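 active = inhibition of at least 50% at 8 µM in the primary screen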
Target sequence (O15151 whole entry, looked up): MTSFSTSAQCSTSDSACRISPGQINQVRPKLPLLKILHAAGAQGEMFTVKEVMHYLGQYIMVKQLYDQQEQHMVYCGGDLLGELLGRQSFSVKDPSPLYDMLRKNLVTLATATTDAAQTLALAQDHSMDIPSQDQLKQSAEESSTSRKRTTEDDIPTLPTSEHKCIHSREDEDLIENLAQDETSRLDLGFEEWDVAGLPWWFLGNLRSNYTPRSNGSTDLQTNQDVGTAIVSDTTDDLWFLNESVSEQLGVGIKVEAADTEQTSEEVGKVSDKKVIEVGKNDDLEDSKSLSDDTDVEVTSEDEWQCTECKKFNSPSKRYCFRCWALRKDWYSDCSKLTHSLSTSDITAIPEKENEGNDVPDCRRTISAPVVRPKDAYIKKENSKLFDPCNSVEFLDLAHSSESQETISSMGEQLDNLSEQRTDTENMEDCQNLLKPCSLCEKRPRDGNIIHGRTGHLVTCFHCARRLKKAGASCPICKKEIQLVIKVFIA
Target sequence (Q00987 whole entry, looked up): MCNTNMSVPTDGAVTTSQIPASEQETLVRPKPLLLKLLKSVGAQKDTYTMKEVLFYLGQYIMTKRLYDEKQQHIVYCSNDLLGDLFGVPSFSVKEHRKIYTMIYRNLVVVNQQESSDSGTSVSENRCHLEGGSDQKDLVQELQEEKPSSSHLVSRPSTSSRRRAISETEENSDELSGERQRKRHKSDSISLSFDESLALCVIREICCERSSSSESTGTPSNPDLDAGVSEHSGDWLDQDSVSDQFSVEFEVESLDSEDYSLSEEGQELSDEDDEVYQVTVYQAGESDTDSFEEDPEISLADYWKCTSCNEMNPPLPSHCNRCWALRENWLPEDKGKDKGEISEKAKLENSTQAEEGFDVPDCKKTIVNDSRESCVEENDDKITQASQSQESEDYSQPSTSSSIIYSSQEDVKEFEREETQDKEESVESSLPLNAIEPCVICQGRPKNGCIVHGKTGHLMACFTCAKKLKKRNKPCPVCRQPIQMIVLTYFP
697 NFkB inh: lowers PMA/ionomycin-induced NF-kB signal in 697 B cells. 697 B-cell NF-kB luciferase reporter, 16 h. inhibition, % at 4 µM. 330,000 tested, 0.33% active. AID 435022; in the data active = inhibition above about 35%
Gli-Sufu antag: blocks Gli-Sufu signaling in a luciferase reporter | 340,000 tested, 0.74% active | AID 588413 | inhibition, % at 5 µM | Sufu-KO-LIGHT fibroblasts, Gli luciferase reporter luminescence;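 active = inhibition above about 55%, limit read from the data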;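 note: 0% = DMSO-treated cells and 100% = wells with medium but no cells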
Jurkat NFkB conf: inhibitors of the PMA/ionomycin-induced NF-kB reporter in Jurkat cells, retest | AID 435020 | inhibition, % at 4 µM | 2,700 tested, 27% active | shares compounds with Jurkat NFkB inh | Jurkat NF-kB luciferase, 16 h;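 active = inhibition reaching about 45% at 4 µM in either replicate, limit read from the data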;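 note: plate controls were PMA/ionomycin stimulated DMSO wells for no effect and unstimulated DMSO wells for full effect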
An asterisk follows results filed as active; nt = not tested or not shown.

SMILES	Jurkat NFkB inh	CSC inhib	Beta cell apopt	Mdm2 MdmX PPI	697 NFkB inh	Gli-Sufu antag	Jurkat NFkB conf
Cc1onc(-c2ccccc2Cl)c1C(=O)OCC(=O)N1CCN(c2ccccc2)CC1	-3	nt	0	19	7	8	nt
CNc1ccc(/C=C(\C#N)c2ccccn2)cc1[N+](=O)[O-]	-195	6	14	8	-59	-41	-50
Cc1ccc2c(Cl)c(C(=O)NCC3CCCO3)sc2c1 (centres undefined)	-159	7	2	-167	-125	-45	-46
COc1cc(/C=N/NC(=O)c2c(-c3ccccc3)noc2C)ccc1O	-3	-6	-3	12	8	-4	nt
COc1ccc(CNC(=O)CN(C(=O)CCC(=O)Nc2nccs2)c2cccc(C)c2)cc1	0	nt	-2	1	-8	4	nt
CCOC(=O)c1cc(-c2ccccc2)nc2c(O)cccc12	nt	nt	nt	nt	nt	-6	nt
COc1cccc(CNC(=O)CCCCCNC(=O)N2CCn3c2nc2ccccc23)c1	2	6	-2	7	9	8	nt
CN(C)CC/C=C1/c2ccc(F)cc2Sc2ccc(Cl)cc21	3	-13	-3	30	14	15	nt
COc1cc(NCCCCCCCN)c2ncccc2c1	93*	54	13	34	-44	-15	60*
COc1cc(OC)cc(C(=O)NCC(=O)N2CC=C(c3ccccc3)CC2)c1	70*	nt	nt	49	-44	-13	14
CC(C#N)(NC(=O)CN1CCN(S(=O)(=O)c2ccccc2C#N)CC1)C1CC1 (centres undefined)	3	nt	-5	9	1	-28	nt
O=C(CN1CCN(c2ccc(F)cc2)CC1)Nc1nccs1	2	nt	nt	-1	-2	24	nt
O=C(CCOc1ccccc1)Nc1ccnn1C1CCN(CCc2ccccc2)CC1	-1	5	-2	-31	-38	18	nt
Nc1nc(-c2cccnc2)nc2sc3c(c12)CCCC3	-159	-8	1	-106	-158	-105	-53
Cc1ccc(O)c(NC(=O)C2CC(c3c(F)cccc3Cl)=NO2)c1 (centres undefined)	51*	30	2	6	-15	8	14
CCOC(=O)C(Cc1ccccc1)NC(=O)Cn1nnc(-c2ccc(SC)cc2)n1 (centres undefined)	-9	-14	-9	-10	-8	-2	nt
COc1ccc2c(c1)[nH]c1c(N3CCN(Cc4ccc5c(c4)OCO5)CC3)ncnc12	52*	9	105*	25	-5	52	58*
Cc1ccc(O)c(NC(=O)CSc2ccc(Cl)cc2)c1	69*	2	5	26	-12	21	35
CC(=O)NS(=O)(=O)c1ccc(NC(=O)C(Sc2ccccc2)c2ccccc2)cc1 (centres undefined)	-20	nt	-2	14	0	2	nt
COc1cccc([C@@H]2Oc3ccc(OC)cc3C(=O)[C@H]2O)c1	-157	11	20	-3	-140	-11	-98
Cc1ccc(S(=O)(=O)Nc2cccnc2Oc2ccc(Cl)cc2)cc1	2	3	16	-27	2	-1	nt
Cc1cccc(Nc2nc(-c3ccccn3)cs2)n1	-185	45	47	-105	-169	-61	-93
CCOC(=O)c1c(C)n(S(=O)(=O)c2ccc(C)cc2)c2ccc(O)c(C(=O)O)c12	9	-6	0	5	3	30	nt
OCCNc1cc(Cl)ncn1	-8	-21	0	2	8	2	nt
CSc1ccc(CN2CCN(Cc3ccc([N+](=O)[O-])cc3)CC2)cc1	55*	25	-4	28	-24	16	26
SMILES	Jurkat NFkB inh	CSC inhib	Beta cell apopt	Mdm2 MdmX PPI	697 NFkB inh	Gli-Sufu antag	Jurkat NFkB conf
CCOc1ccc(-c2cn3ccccc3n2)cc1	-153	5	-14	-135	-197	-79	-62
CCOC(=O)C1CCCN(C(=O)c2cc3c(-c4cccc(OC)c4)nn(C)c3s2)C1 (centres undefined)	55*	12	nt	42	-15	-3	11
O=C1NC(NS(=O)(=O)c2ccccc2)(C(F)(F)F)C(=O)N1Cc1ccccc1 (centres undefined)	-1	12	-2	14	-14	-4	nt
O=Nc1c(O)n(Cc2ccc(Cl)cc2Cl)c2ccccc12	7	113*	25	36	-12	0	nt
Nc1ccccc1-c1ccc([N+](=O)[O-])cc1	nt	nt	nt	nt	nt	-6	nt
COc1ccc(CCN2CC(C(=O)NCCc3ccc(F)cc3)CCC2=O)cc1 (centres undefined)	-12	-7	-6	28	-4	4	nt
CSc1cc(-c2ccccc2)n(Cc2ccccc2Cl)c(=O)c1C#N	64*	38	18	43	-28	0	9
NC(=O)c1c(NC(=O)c2cc3ccccc3o2)sc2c1CCC2	-163	-5	-2	-11	-173	-92	-43
COc1cc(C2=NOC(C(=O)NCc3cccs3)C2)cc(OC)c1OC (centres undefined)	50*	66	13	43	-67	3	36
CCOc1ccc(C(=O)NC(=S)Nc2cccc(S(=O)(=O)NC3=NCCC3)c2)cc1	60*	39	3	50	5	-1	34
Cc1cc2nc(-c3ccc(SCC(=O)Nc4ccc(S(=O)(=O)NC5CC5)cc4)nc3)[nH]c2cc1C	-181	14	4	-160	-154	-66	-141
COc1cc(C(=O)N2CCN(c3cc(Cl)ccc3Cl)CC2)cc(OC)c1OC	60*	61	35	50	-82	24	50*
Cc1ccc2nc(CSc3nc(C)cc(C)c3C#N)[nH]c2c1	-179	-4	9	-126	-182	-30	-56
O=C(COc1ccccc1-c1ccccc1)N/N=C/c1cccc2ccccc12	56*	95*	-9	32	22	44	51*
Cc1ccc(NC2CCCN(C(=O)c3cc4ncccn4n3)C2)cc1C (centres undefined)	9	-11	nt	-13	-3	-9	nt
CC(C)C1COC(c2cccc3ccccc23)=N1 (centres undefined)	-159	14	5	-122	-193	-40	-40
Cc1ccc(NC(=S)c2ccc(N(C)C)cc2)cc1	-199	27	-12	-155	-96	-134	-49
Clc1ccc(-c2cn3c(n2)-c2ccccc2C3)cc1Cl	-158	-3	9	-243	-246	-139	-112
COc1ccc(N(CC(=O)Nc2cc(Cl)ccc2OC)S(=O)(=O)c2c(C)noc2C)cc1	69*	53	11	37	-23	2	32
COc1ccc(C(=O)NCC(c2ccco2)N2CCc3ccccc32)cc1 (centres undefined)	63*	-3	5	49	-65	19	23
Cc1ccc(Cl)cc1NC(=O)COC(=O)c1ccccc1O	11	12	-3	24	1	6	nt
Cc1ccc(-n2nnc(-c3cc4ccccc4n3C)n2)cc1	-152	12	-4	-95	-182	-110	-47
COc1ccc(-n2c(Cc3cccn3C)nnc2SCC(=O)Nc2cccc(NC(C)=O)c2)cc1	10	-11	-4	-6	21	29	nt
CN(C)S(=O)(=O)c1cccc(NC(=O)COC(=O)c2ccc3ccccc3n2)c1	60*	8	-6	-7	19	-2	9
COc1cc(/C=C2/SC(=S)N(Cc3ccccc3)C2=O)ccc1O	0	100*	-1	6	-7	-5	nt
